What was measured:
Assay in all cases: log2 ratio of Biotin-Ahx-Ub-VS probe labelling (fragment/DMSO); higher = less target engagement (more negative = stronger competition), active = hit call of the paper (q ≤ 0.05, log2 ratio ≤ -1)
Conditions in all cases: compound concentration: 200 uM; treatment time: 3 h
USP19 = molecular target: T1, USP19 (UniProt O94966)
T1 sequence (whole entry): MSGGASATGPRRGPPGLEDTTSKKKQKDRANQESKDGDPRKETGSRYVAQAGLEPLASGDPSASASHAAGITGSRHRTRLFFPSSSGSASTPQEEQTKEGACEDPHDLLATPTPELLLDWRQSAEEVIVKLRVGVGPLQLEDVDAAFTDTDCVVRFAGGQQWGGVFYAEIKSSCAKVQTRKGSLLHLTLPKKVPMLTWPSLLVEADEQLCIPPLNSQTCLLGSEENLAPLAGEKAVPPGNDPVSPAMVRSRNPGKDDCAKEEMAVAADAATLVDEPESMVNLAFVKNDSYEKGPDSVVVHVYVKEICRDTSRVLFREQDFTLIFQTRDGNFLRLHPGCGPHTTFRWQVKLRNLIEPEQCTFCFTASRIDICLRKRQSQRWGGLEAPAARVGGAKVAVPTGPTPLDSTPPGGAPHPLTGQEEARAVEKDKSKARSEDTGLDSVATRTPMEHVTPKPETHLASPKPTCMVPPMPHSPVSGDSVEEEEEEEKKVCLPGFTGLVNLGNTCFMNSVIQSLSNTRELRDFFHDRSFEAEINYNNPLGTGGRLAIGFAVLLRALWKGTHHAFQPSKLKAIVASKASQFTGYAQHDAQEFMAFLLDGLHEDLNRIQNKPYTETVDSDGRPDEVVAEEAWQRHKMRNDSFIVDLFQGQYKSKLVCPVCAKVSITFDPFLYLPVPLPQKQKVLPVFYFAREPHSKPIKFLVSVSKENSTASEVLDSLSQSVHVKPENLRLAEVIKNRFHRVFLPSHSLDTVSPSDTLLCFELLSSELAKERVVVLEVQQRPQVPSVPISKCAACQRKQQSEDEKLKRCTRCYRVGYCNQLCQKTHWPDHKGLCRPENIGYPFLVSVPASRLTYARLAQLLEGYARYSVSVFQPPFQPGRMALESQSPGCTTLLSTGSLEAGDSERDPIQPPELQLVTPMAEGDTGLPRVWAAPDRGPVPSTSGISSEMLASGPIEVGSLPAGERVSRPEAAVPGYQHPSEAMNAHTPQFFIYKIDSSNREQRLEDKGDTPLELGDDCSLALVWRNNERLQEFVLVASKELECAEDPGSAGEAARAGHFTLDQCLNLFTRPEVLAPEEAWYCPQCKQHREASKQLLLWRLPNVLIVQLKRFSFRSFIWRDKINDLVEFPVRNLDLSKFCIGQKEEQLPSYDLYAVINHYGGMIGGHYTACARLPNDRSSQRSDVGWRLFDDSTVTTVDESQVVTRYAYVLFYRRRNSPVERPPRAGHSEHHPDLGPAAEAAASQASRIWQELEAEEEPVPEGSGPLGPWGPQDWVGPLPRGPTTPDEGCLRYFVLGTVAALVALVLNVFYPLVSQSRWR
Summary of the method: (§1)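 Average log2 ratios of fragment over vehicle were obtained by unpaired t-test from global-median-normalised Spectronaut label-free quantities. Proteins with ≥2 unique peptides were included. HEK293T lysate (495 µg per sample) was treated in triplicate with fragment at 200 µM or vehicle for 3 h, then with Biotin-Ahx-Ub-VS at 0.5 µM final for 1 h, and labelled DUBs were NeutrAvidin-enriched and run by diaPASEF LC-MS/MS.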

USP24 = USP24 (UniProt Q9UPU5)
Summary of the method: as §1

USP25 = molecular target: T2, USP25 (UniProt Q9UHP3)
T2 sequence (whole entry): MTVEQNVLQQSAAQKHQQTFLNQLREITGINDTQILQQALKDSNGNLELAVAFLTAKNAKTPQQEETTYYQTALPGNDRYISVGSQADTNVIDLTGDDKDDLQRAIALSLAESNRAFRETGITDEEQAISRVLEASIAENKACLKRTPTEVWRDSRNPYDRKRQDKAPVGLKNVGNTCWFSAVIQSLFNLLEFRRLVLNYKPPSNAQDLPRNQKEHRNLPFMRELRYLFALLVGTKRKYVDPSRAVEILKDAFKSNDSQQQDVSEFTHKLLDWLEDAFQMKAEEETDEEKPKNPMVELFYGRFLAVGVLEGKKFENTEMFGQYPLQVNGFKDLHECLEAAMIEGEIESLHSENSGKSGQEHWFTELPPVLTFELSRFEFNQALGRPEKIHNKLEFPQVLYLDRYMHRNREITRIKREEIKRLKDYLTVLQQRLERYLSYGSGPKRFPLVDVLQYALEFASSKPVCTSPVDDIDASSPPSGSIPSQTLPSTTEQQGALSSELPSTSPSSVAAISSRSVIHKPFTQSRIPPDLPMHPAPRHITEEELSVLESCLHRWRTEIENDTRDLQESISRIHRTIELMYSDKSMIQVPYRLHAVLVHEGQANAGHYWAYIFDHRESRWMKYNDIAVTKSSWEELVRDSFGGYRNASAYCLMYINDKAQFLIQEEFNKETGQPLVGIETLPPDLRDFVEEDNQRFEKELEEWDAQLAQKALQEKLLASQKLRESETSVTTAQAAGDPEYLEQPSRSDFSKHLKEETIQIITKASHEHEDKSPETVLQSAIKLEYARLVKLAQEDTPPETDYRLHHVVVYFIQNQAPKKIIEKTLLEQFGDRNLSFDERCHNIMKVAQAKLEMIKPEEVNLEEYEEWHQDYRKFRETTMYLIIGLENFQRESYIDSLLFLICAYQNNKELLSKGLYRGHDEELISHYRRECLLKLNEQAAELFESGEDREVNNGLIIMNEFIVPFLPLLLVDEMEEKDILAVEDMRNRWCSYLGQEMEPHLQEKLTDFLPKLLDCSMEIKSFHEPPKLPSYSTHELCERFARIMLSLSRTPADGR
Summary of the method: as §1

USP28 = molecular target: T3, USP28 (UniProt Q96RU2)
T3 sequence (whole entry): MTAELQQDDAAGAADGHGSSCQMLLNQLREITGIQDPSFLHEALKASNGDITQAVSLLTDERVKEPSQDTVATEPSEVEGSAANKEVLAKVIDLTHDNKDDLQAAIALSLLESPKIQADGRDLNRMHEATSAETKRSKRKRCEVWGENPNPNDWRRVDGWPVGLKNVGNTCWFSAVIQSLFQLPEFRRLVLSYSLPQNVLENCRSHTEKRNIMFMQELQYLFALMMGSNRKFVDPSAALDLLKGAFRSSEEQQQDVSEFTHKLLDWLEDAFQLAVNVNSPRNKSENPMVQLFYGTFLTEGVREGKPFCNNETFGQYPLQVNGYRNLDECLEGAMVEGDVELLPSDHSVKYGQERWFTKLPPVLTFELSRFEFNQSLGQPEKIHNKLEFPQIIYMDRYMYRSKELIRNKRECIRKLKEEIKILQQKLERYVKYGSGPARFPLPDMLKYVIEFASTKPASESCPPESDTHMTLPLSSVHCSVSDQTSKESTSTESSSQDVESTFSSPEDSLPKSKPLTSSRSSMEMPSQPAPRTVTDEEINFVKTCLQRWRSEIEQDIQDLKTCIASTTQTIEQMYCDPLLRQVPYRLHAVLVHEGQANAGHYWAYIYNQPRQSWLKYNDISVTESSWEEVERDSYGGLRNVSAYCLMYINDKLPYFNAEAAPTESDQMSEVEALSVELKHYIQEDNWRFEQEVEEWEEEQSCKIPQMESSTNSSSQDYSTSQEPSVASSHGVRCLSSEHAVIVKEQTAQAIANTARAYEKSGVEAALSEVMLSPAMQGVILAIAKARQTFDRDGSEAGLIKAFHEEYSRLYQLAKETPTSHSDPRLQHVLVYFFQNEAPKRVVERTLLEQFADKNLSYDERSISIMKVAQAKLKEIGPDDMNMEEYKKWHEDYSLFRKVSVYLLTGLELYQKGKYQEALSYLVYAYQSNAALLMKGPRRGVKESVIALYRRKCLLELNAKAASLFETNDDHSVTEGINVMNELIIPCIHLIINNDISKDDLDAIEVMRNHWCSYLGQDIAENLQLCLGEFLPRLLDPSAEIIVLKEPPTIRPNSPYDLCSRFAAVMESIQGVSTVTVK
Summary of the method: as §1

Measured: log2 ratio of Biotin-Ahx-Ub-VS probe labelling

Chain of USP24 (Q9UPU5 whole entry): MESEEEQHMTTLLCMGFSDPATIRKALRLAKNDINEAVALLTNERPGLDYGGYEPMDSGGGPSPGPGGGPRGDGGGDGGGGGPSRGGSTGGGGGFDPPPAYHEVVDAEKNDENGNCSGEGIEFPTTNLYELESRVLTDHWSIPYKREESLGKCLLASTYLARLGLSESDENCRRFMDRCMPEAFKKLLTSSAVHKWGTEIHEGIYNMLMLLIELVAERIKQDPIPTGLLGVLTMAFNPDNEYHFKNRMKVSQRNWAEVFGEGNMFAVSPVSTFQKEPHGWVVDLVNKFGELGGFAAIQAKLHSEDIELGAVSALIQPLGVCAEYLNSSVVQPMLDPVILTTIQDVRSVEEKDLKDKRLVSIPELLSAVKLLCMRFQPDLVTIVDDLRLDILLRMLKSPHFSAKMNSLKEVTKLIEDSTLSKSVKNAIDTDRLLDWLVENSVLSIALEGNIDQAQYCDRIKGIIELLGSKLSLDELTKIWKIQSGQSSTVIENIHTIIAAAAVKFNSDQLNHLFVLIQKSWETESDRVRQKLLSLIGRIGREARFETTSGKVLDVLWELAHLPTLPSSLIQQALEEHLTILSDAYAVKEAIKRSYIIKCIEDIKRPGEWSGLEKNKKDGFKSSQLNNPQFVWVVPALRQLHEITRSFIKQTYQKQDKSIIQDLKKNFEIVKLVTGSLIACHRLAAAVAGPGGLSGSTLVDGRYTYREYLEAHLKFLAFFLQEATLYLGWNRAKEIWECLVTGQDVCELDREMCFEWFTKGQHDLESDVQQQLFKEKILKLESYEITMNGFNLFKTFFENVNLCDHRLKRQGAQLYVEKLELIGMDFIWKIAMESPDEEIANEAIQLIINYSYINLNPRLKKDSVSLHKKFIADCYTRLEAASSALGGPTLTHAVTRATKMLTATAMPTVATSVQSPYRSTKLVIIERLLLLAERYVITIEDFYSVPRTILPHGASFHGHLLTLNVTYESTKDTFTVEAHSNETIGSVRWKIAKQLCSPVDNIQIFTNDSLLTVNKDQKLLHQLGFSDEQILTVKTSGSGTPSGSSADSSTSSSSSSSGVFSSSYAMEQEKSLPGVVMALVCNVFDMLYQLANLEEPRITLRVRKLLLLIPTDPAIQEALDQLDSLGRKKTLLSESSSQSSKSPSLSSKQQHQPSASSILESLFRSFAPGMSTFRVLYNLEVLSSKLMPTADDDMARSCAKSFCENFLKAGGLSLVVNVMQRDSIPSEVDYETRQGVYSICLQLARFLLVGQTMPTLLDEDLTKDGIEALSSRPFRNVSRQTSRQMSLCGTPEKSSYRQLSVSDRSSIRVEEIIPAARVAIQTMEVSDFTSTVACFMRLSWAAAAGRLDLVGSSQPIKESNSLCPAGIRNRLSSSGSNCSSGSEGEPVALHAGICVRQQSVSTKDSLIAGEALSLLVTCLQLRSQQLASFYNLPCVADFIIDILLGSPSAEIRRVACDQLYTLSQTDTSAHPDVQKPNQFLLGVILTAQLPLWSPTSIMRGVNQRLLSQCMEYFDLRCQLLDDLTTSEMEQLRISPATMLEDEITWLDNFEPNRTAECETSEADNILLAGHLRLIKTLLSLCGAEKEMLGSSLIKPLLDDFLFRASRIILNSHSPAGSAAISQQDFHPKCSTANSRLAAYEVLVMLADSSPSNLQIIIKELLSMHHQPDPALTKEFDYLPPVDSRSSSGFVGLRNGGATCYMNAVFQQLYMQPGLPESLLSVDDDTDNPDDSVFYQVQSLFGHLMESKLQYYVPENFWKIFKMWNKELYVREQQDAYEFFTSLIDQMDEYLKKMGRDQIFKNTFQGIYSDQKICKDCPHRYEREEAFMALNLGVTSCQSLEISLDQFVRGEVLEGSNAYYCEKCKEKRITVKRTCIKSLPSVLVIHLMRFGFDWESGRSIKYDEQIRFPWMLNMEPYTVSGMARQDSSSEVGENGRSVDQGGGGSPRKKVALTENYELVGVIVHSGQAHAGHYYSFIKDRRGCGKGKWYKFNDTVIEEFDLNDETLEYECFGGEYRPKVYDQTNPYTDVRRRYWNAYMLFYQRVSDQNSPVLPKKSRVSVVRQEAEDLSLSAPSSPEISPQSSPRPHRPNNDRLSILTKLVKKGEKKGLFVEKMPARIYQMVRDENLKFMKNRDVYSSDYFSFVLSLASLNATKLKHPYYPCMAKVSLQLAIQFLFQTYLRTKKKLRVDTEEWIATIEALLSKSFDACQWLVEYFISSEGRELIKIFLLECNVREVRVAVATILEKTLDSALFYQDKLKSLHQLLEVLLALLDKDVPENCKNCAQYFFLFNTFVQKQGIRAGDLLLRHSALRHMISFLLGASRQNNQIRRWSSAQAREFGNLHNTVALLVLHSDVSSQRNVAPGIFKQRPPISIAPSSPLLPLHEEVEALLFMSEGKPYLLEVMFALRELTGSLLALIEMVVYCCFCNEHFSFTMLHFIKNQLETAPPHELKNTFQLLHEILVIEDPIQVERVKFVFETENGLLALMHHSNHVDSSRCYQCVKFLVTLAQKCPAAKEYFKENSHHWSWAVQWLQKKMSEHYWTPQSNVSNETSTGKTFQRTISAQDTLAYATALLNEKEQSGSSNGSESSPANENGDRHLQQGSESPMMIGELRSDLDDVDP

Cc1nc(CC2CCN(C(=O)CCl)CC2)no1
inactive: USP19 -0.747 | USP24 -0.783 | USP25 -0.763 | USP28 -0.873
